This is a sample that favours compounds with a hit; in the whole collection about 15% have one here.
Pf growth 48h – P. falciparum growth inhibition at 48 hours (one generation) | P. falciparum luciferase growth in erythrocytes, 48 h | Potency, µM (series often up to 28.7 µM), without a hit: at the top dose activity change, negative = inhibition, hits mostly inhibitors | 310,000 compounds, 5.9% hits; further: potency means the concentration at half of the fitted maximal effect; on the % scale 0 is the no-effect control and ±100 the full control effect
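Read-out is firefly luciferase luminescence from an integrated reporter in P. falciparum, so falling signal marks reduced parasite growth. Infected erythrocytes were at 2% hematocrit and 0.1% parasitemia (final) in Albumax-supplemented RPMI 1640.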
SARS PLpro yeast – blocks SARS-CoV papain-like protease in a yeast assay; S. cerevisiae expressing SARS-CoV PLpro, growth rescue; 330,000 compounds, 0.19% hits; Potency, µM (titrated, usually from 32.9 µM), inactives show at the top dose activity, positive = growth rescue, most hits filed as activators; calls by dose curve; further: potency means the concentration at half of the fitted maximal effect; 0% is about no effect; nearly all actives have a fitted effect of over 55% in size
Pf growth 96h – P. falciparum growth inhibition at 96 hours. P. falciparum luciferase reporter growth, 96 h. AID 504834. Potency, µM (top dose mostly 28.7 µM), inactives show at the top dose activity change, negative = inhibition, most hits filed as inhibitors. 320,000 compounds, 6.9% hits; further: potency means the concentration at half of the fitted maximal effect; on the % scale 0 is the no-effect control and ±100 the full control effect
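P. falciparum expressing integrated firefly luciferase, in erythrocytes at 2% hematocrit, 0.05% parasitemia, incubated with compounds 96 h at 37 C, 5% CO2. Growth inhibition read as loss of luminescence; two-generation exposure targets delayed-death apicoplast inhibitors.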
HCV inh – HCV inhibition; Huh7.5.1 HCVcc-Cre infection, luciferase reporter, 44 h; Potency, µM (top dose mostly 41.8 µM), for the others: top-dose activity change, negative = inhibition, hits mostly inhibitors; 340,000 compounds, 3.4% hits; AID 651820; further: potency means the concentration at half of the fitted maximal effect; on the % scale 0 is the no-effect control and ±100 the full control effect
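Seed cells (1,000/well) for 4 h; treat with compound and infect with HCVcc-Cre, moi about 0.5. Incubate 44 h, then detect luciferase activity.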
HCMV inh – human cytomegalovirus inhibition; HFF cells, HCMV-luciferase reporter, 72 h; stronger effect = lower value; activity change, negative = inhibition, % at 57.5 µM; 410,000 compounds, 4.5% hits; AID 1259415; in the data active means activity change below about -60%; inconclusive means no clear call, values can overlap the other calls; inactive means above about -39%; further: on the % scale 0 is the no-effect control and ±100 the full control effect
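Two compound doses tested in HFFs infected with HCMV-luciferase, MOI 1 PFU/cell, 72 h at 37C. Lysate luminescence read with OneGlo; data normalized against buffer-only and 10uM Salinomycin inhibitor controls.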
Sm TGR inh – inhibitors of Schistosoma mansoni thioredoxin glutathione reductase; purified TGR, DTNB reduction, TNB absorbance 405 nm; Potency, µM (series often up to 114 µM), for inactives: at the top dose activity change, negative = inhibition, usual class: inhibitors; 360,000 compounds, 3% hits; further: potency means the concentration at half of the fitted maximal effect; on the % scale 0 is the no-effect control and ±100 the full control effect; nearly all actives have a fitted effect of over 60% in size
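TGR 20 nM + NADPH 100 uM (dispensed conc.), cpd preinc 15 min RT; start with NADPH (500 uM addition) then DTNB (15 mM addition). Kinetic TNB absorbance, 405 nm filter. Four-parameter Hill fit across titration.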
The depositor's hits bear a star; ? = inconclusive; / = not tested or not shown; [ ] = dose if it differs, or a comment. Unless noted, the call rests on the fitted dose curve; in most records, active means well fitted curve in the direction sought with a large enough effect; inconclusive means small, poorly fitted or top-dose-only effect, or another doubt; inactive means no such curve, though single readings can be large; an effect the other way counts as inactive or inconclusive.

SMILES	Pf growth 48h	SARS PLpro yeast	Pf growth 96h	HCV inh	HCMV inh	Sm TGR inh
CCOC(=O)c1ccc(-n2ccnc2)c(NC(=O)c2ccc(C(C)(C)C)cc2)c1	13.1µM*	2.2%	14.7µM*	?	-19.2	-10.5%
Nc1c(N(Cc2ccccc2)C(=O)COc2cccc(Cl)c2)c(=O)[nH]c(=O)n1Cc1ccccc1	?	-6.9%	?	?	-78.4*	3.4%
CN(C)[C@H]1CCN([C@H]2CS(=O)(=O)N[C@@H]2COCc2ccccc2)C1	/	/	/	/	25.4	/
O=C(NCc1ccco1)c1cc2ccccc2c(=O)o1	12.1%	-9.3%	-0.7%	21.7%	-36.3	?
CCCC1Cc2nc(Cl)c(C#N)cc2CO1 (stereo unspecified)	12.3%	0.6%	0.0%	-5.3%	-20.3	39.8µM*
O=C(OCC(=O)N(Cc1ccccc1)Cc1ccccc1)c1ccccc1NCCO	?	-0.8%	-18.5%	-17.6%	-6.7	0.8%
CCCOC(=O)C1=C(C)NC2=C(C(=O)C(C(=O)OC)C(C)C2)C1c1ccc(N(CC)CC)cc1 (stereo unspecified)	?	9.5%	?	10µM*	33.3	-18.0%
CCOc1ccc(C2CC(c3c(O)c4ccccc4oc3=O)=NN2c2ccccc2)cc1OC (stereo unspecified)	14.4%	3.8%	?	15.7%	-78.3*	-27.9%
Cc1cccn2c(CN3CCSCC3)c(C(=O)N3CCOCC3)nc12	19.2%	-0.7%	?	2.9%	-34.1	1.4%
CCN1CCc2nc3ccccc3c(C(=O)Nc3ccc(NC(C)=O)cc3)c2C1	0.6%	1.5%	6.6%	13.6%	0.0	3.2%
Cn1cc(C(=O)O)c(=O)c2cc(S(=O)(=O)N3CCOCC3)ccc21	/	/	/	/	-24.3	2.5%
O=C(/C=C/c1ccc(Cl)c(Cl)c1)NCc1ccco1	-27.2%	-44.2%	1.85µM*	1.8%	-11.0	-7.3%
O=C(CN1C(=O)CCC1=O)Nc1cccc(NC(=O)CN2C(=O)CCC2=O)c1	13.0%	-1.4%	34.8%	-0.1%	17.4	3.6%
CC(C)c1ccc(NC(=O)c2n[nH]c(=O)c3ccccc23)cc1	107.8%	1.5%	8.28µM*	13.4%	-5.2	7.9%
CS(=O)(=O)c1ncc(Cl)c(C(=O)Nc2c(C(=O)c3ccc(Cl)cc3)oc3ccccc23)n1	/	/	/	/	21.8	19.9%
CCCCn1c(N)c(N(CCOC)C(=O)c2cc(-c3ccco3)nc3ccccc23)c(=O)[nH]c1=O	-7.4%	-2.8%	-14.1%	-19.6%[8.37 µM]	/	25.1µM*
Cc1ccc(SC(C)C(=O)NCC(C)C)cc1 (stereo unspecified)	14.7µM*	-2.3%	-6.7%	10.7%	14.5	3.7%
COc1ccc(N2CCN(CCNC(=O)Nc3ccc(C)cc3Cl)CC2)cc1	1.4%	-1.8%	2.33µM*	-24.5%	2.3	3.2%
COc1ccccc1Cn1c(SCC(=O)C(C)(C)C)nc2ccccc2c1=O	/	/	/	/	-4.3	19.1%
Nc1c2c(nc3sc4c(c13)CCCCC4)CCCCC2	150.8%	-23.4%	109.1%	?	-15.5	2.8%
CCc1c(C2CC2)ncn1Cc1cccc(-c2ccccc2)c1	/	/	/	/	-98.9*	/
CCOC(=O)c1c(C)[nH]c(C)c1C(=O)CSc1nc2ccccc2c(=O)n1-c1ccc(Cl)cc1	?	3.0%	9.28µM*	?	?	2.2%
Cc1cc(C(=O)N/N=C/c2ccc([N+](=O)[O-])s2)c2ccccc2n1	4.65µM*	-5.2%	5.5%	11.2µM*	-70.4*	-15.6%
COc1ccc(Nc2c(-c3cc(Br)ccc3O)nc3ncccn23)cc1OC	/	/	/	/	-14.4	-5.8%
CCOc1ccc(NC(=O)CC2CC(C)(C)OC2=O)cc1 (stereo unspecified)	12.6%	3.3%	/	7.5%	35.0	6.1%
Cc1ccc(C(=O)Nc2sc3c(c2C(=O)O)CCCC3)o1	23.7%	-7.3%	22.5%	?	-61.8*	-5.3%
